Reference: PubChem BioAssay AID1159580 (chemical genetic matrix, 2015)
In all, about 5,500 compounds went through this assay and about 2,000 (36%) were called active. About 18% were inconclusive and are not listed. No stated cut-off is given here; in the data, active means normalized growth mostly below about 0.91 (no sharp cut-off); inconclusive means no clear call, values can overlap the other calls; inactive means mostly above about 0.92. This is one part of the list.

Assay: chemical genetic growth profiling, strain panel (AID 1159580);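 further: tested at 20 µM; growth read once vehicle control cultures reached saturation at 30 °C; 1 = growth at the plate median or of vehicle wells; lower values mean less growth of the strain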
Conditions: S. cerevisiae deletion strains, growth OD

Measured: normalized growth

CC(=O)O[C@@H]1CC2C(C)(C)[C@@H](O)CC[C@]2(C)C2CC[C@@]3(C)[C@H](c4ccoc4)OC(=O)[C@H]4O[C@]43[C@@]21C (stereo partly specified)
inactive: locus YJR043C, strain POL32, active compounds read low 0.979 | locus YJR066W, strain TOR1, active compounds read low 0.966 | locus YKL009W, strain mrt4, active compounds read low 0.964 | locus YKL068W, active compounds read low 1.01 | locus YKL085W, strain MDH1 (second series), active compounds read low 1 | locus YKL085W, strain MDH1, active compounds read low 1 | locus YKL160W, strain elf1, active compounds read low 0.997 | locus YKR001C, strain vps1, active compounds read low 1 | locus YKR026C, strain gcn3, active compounds read low 1 | locus YKR091W, strain srl3, active compounds read low 1 | locus YLL001W, strain dnm1, active compounds read low 0.996 | locus YLL026W, active compounds read low 0.997 | locus YLL041C, strain sdh2, active compounds read low 0.997 | locus YLR027C, strain aat2, active compounds read low 0.999 | locus YLR039C, strain RIC1, active compounds read low 0.981 | locus YLR058C, strain SHM2, active compounds read low 1 | locus YLR102C, strain apc9, active compounds read low 1.01 | locus YLR113W, strain HOG1, active compounds read low 0.968 | locus YLR221C, strain rsa3, active compounds read low 0.987 | locus YLR258W, strain gsy2, active compounds read low 1.01 | locus YLR262C, strain YPT6 (second series), active compounds read low 0.967 | locus YLR262C, strain YPT6, active compounds read low 0.974 | locus YLR268W, strain sec22, active compounds read low 0.967 | locus YLR320W, strain mms22, active compounds read low 0.989 | locus YLR330W, strain CHS5, active compounds read low 0.999 | locus YLR342W, strain FKS1, active compounds read low 0.992 | locus YLR357W, strain rsc2, active compounds read low 1.03 | locus YLR370C, strain arc18, active compounds read low 1.01 | locus YLR371W, strain rom2, active compounds read low 1.03 | locus YLR384C, strain iki3, active compounds read low 0.992 | locus YLR418C, strain cdc73, active compounds read low 0.968 | locus YML016C, strain PPZ1, active compounds read low 1.01 | locus YML032C, strain rad52, active compounds read low 0.997 | locus YML120C, strain ndi1, active compounds read low 1 | locus YML124C, strain tub3, active compounds read low 1 | locus YMR058W, strain fet3, active compounds read low 1.01 | locus YMR078C, strain ctf18, active compounds read low 1.01 | locus YMR125W, strain sto1, active compounds read low 1.02 | locus YMR129W, active compounds read low 0.993 | locus YMR205C, strain PFK2, active compounds read low 0.993 | locus YMR223W, strain ubp8, active compounds read low 1.01 | locus YMR231W, strain pep5, active compounds read low 0.959 | locus YMR307W, strain GAS1, active compounds read low 0.953 | locus YNL067W, strain RPL9B, active compounds read low 1.05 | locus YNL071W, strain lat1, active compounds read low 0.993 | locus YNL153C, strain GIM3, active compounds read low 1.04 | locus YNL183C, strain NPR1, active compounds read low 0.976 | locus YNL209W, strain ssb2, active compounds read low 0.992 | locus YNL233W, strain BNI4, active compounds read low 1.01 | locus YNL248C, strain rpa49, active compounds read low 0.995 | locus YNL250W, strain rad50, active compounds read low 1.04 | locus YNL271C, strain bni1, active compounds read low 0.999 | locus YNL298W, strain CLA4, active compounds read low 0.991 | locus YNL307C, strain MCK1, active compounds read low 1.01 | locus YNL322C, strain KRE1 (second series), active compounds read low 0.989 | locus YNR049C, strain mso1, active compounds read low 0.994 | locus YNR052C, strain pop2, active compounds read low 1.02 | locus YOL006C, strain TOP1, active compounds read low 0.891 | locus YOL012C, strain htz1 1.11 | locus YOL147C, strain pex11, active compounds read low 0.996 | locus YOR001W, strain rrp6, active compounds read low 0.981 | locus YOR061W, strain CKA2, active compounds read low 0.985 | locus YOR069W, strain VPS5, active compounds read low 1.01 | locus YOR070C, strain gyp1, active compounds read low 0.988 | locus YOR080W, strain dia2, active compounds read low 0.99 | locus YOR083W, strain WHI5, active compounds read low 1 | locus YOR106W, strain vam3, active compounds read low 0.984 | locus YOR136W, strain idh2, active compounds read low 1 | locus YOR144C, strain elg1, active compounds read low 1 | locus YOR184W, strain ser1, active compounds read low 0.949 | locus YOR231W, strain MKK1, active compounds read low 0.998 | locus YOR265W, strain rbl2, active compounds read low 1 | locus YOR270C, strain vph1, active compounds read low 0.912 | locus YOR290C, strain snf2, active compounds read low 0.978 | locus YOR316C, strain cot1, active compounds read low 1.01 | locus YPL051W, strain arl3, active compounds read low 1.01 | locus YPL078C, strain atp4, active compounds read low 0.991 | locus YPL106C, strain sse1, active compounds read low 1.01 | locus YPL240C, strain hsp82, active compounds read low 0.989 | locus YPL241C, strain CIN2, active compounds read low 1 | locus YPL256C, strain CLN2, active compounds read low 1.06 | locus YPR119W, strain clb2, active compounds read low 1.02 | locus YPR141C, strain kar3, active compounds read low 1.01 | locus YPR163C, strain tif3, active compounds read low 1 | locus YPR167C, strain met16, active compounds read low 1 | strain wtn01, active compounds read low 0.976
